Bioassay records from PubChem.
Six1-Eya2 inh: blocks human Six1 binding to Eya2 | Q15475+O00167 | AlphaScreen GST-Six1/His-Eya2 binding, biochemical; active compounds read low | activity change, % (concentration not given with the values) | 360,000 compounds, 0.56% hits; in the data active = activity change below about -65%; inconclusive = mostly about -30% to -63%; note: % is set by controls: 0 for no effect and ±100 for the full control effect
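Homogeneous AlphaScreen proximity assay pairing GST-Six1 with His-tagged Eya2 (added as 5X mix: 250 nM and 500 nM) in 50 mM Tris pH 8.0, 300 mM NaCl, 1 mM TCEP. Glutathione donor and nickel acceptor beads; 1 h, 37 °C, dark.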
JMJD2A Tudor: inhibitors of human JMJD2A Tudor domain | O75164 | AlphaScreen JMJD2A-Tudor / H3K4me3 peptide binding | Potency, µM (top dose mostly 114 µM), for the others: at the highest dose activity change, negative = inhibition, usual class: inhibitors | 390,000 compounds, 4.4% hits; note: potency is the fitted concentration of half-maximal effect; % is set by controls: 0 for no effect and ±100 for the full control effect; nearly all actives have a fitted effect of over 50% in size
Target sequence (O75164 whole entry, looked up, the tested form may be a part): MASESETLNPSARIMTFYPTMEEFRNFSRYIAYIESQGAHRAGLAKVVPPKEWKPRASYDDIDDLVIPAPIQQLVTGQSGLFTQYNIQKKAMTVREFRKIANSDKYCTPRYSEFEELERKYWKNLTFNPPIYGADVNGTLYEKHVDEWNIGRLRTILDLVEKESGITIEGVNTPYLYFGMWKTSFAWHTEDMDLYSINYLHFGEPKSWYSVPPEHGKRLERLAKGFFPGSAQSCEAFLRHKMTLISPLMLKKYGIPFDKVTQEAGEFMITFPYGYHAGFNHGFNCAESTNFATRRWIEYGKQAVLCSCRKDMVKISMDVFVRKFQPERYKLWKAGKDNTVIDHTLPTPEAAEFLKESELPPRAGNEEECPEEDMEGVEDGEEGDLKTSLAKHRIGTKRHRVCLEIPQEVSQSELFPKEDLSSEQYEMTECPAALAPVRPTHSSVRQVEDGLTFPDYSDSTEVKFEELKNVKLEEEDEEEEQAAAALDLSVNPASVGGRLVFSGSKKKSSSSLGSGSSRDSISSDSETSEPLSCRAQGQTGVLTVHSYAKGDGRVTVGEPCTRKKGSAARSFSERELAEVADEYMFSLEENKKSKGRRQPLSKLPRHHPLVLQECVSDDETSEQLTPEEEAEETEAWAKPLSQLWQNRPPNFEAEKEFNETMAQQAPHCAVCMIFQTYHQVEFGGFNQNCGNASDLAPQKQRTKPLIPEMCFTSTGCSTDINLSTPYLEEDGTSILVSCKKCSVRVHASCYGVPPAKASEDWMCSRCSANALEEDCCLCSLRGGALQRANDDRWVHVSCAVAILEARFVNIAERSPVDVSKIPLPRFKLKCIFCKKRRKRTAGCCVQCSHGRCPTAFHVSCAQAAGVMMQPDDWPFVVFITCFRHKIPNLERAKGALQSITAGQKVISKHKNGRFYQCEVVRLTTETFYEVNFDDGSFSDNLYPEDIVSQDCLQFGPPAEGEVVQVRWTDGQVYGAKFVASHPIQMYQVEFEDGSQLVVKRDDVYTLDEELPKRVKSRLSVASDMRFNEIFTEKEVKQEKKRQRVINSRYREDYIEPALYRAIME
BAZ2B inh: blocks human BAZ2B. Q9UIF8. AlphaScreen BAZ2B-H3K14Ac peptide displacement. Potency, µM (top dose mostly 114 µM), for the others: at the highest dose activity change, negative = inhibition, usual class: inhibitors. 360,000 compounds, 4.4% hits; note: potency is the fitted concentration of half-maximal effect; % is set by controls: 0 for no effect and ±100 for the full control effect; nearly all actives have a fitted effect of over 60% in size
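AlphaScreen displacement: compounds (up to 110uM) incubated 30 min at room temperature with a preformed 50 nM BAZ2B/50 nM biotinylated H3K14Ac peptide complex in PBS pH 7.4 with Tween-20. Donor and acceptor beads at 10 ug/mL final added, 20 min light-protected before reading.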
CtBP-E1A inh: CtBP/E1A binding inhibition; AlphaScreen GST-E1A/His-CtBP binding, 1536-well; active compounds read low; 340,000 compounds, 0.49% hits; activity change, % (no concentration beside the values); in the data active = activity change below about -65%; inconclusive = mostly about -30% to -63%; note: % is set by controls: 0 for no effect and ±100 for the full control effect
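Homogeneous bead-based format: GST-tagged E1A captured on glutathione donor beads, His-tagged CtBP on nickel acceptor beads; compounds precede bead addition by 2 h at 37 °C.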
G9a block: G9a (human) methyltransferase inhibition; G9a H3K9 monomethylation, AlphaScreen, 2 h; Potency, µM (top dose mostly 102 µM), inactives show top-dose activity, negative = inhibition, most hits filed as inhibitors; 350,000 compounds, 8.8% hits; AID 504332; note: potency is the fitted concentration of half-maximal effect; % is set by controls: 0 for no effect and ±100 for the full control effect; nearly all actives have a fitted effect of over 75% in size
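G9a (20 nM) preincubated 15 min RT with compounds, then 500 nM biotinylated H3K9 peptide and 20 uM SAM added; 2 h RT reaction. Monomethyl-H3K9 product detected by AlphaScreen with anti-H3K9me1 antibody, streptavidin donor and anti-rabbit IgG acceptor beads.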
HP1b chromo inh: HP1-beta chromodomain-methylated histone interaction inhibition; Potency, µM (titrated, usually from 114 µM), without a hit: top-dose activity change, negative = inhibition, hits mostly inhibitors; AlphaScreen HP1-beta / biotin-H3K9me3 peptide binding; P83916; AID 540317; 390,000 compounds, 0.56% hits; note: potency is the fitted concentration of half-maximal effect; nearly all actives have a fitted effect of over 70% in size
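Compound inhibition of the preformed complex between 50 nM HP1-beta and 50 nM biotinylated H3K9me3 peptide was read by AlphaScreen. Buffer was PBS pH 7.4 with 0.01% Tween-20. Incubations ran 30 min at room temperature, with 10 ug/mL donor/acceptor beads.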
* hit, by the source's call; ? = inconclusive; . = no result shown; ! = a repeat was not active; [ ] = another dose, or the depositor's remark. Most compounds without a hit are left out; they make up all but 10% or so of the library. Unless noted, calls come from the whole dose curve; as a rule, active = well fitted inhibition curve with a large enough effect; inconclusive = small, poorly fitted or top-dose-only effect; inactive = no such curve, though single readings can be large or run the other way.

SMILES | Six1-Eya2 inh | JMJD2A Tudor | BAZ2B inh | CtBP-E1A inh | G9a block | HP1b chromo inh
CC(C)c1ccc(NC2CCCN(C(=O)c3ccccc3-c3ncc[nH]3)C2)cc1 (stereo not given) | -3.7 | ? | 56.2µM* | -9.5 | 44.7µM* | -0.3%
O=S(=O)(c1ccc(Cl)cc1)N1CCN(S(=O)(=O)c2ccc3c(c2)OCCO3)CC1 | . | -11.6% | . | . | . | .
COC(=O)Nc1nc2c(s1)CCCC2 | -0.2 | -22.4% | -1.0% | 1.3 | 21.4%[59 µM] | 22.6%
Cc1ccc2nc(-c3ccc(NC(=S)NC4CC(C)(C)NC(C)(C)C4)cc3)sc2c1 | 22.7 | -33.9% | -33.4% | -23.9 | 50.1µM* | -5.3%
CCOC(=O)N1CCC(N2CCN(CCC(C)C)C(CCO)C2)CC1 (stereo not given) | 4.9 | -10.1% | 3.8% | . | 13.8% | 22.7%
COc1ccc(N2CCN(C(=S)NCCc3ccccc3)CC2)cc1 | -12.7 | -15.3%[11.4 µM] | . | -12.8 | . | -23.1%
Cc1ccccc1C1N=C2Oc3ccccc3C=C2C(=O)N1 (stereo not given) | 4.6 | . | . | -20.1 | . | .
O=[N+]([O-])c1cccc(N/N=C/c2cccc(O)c2O)c1 | -9.7 | -30.2% | ? | -3.4 | 22.4µM* | -16.4%
O=C(OCC#CCSc1nnc(-c2cccc3ccccc23)o1)C1CCC1 | . | 100.7% | . | . | . | .
Fc1ccc(CNc2nc3ccc(Cl)cc3n3nnnc23)cc1 | . | -12.3% | -0.6% | . | 4.4%[59 µM] | 5.7%
CC(=O)Nc1ccc(N=c2cc([N+](=O)[O-])cc(Cl)n2O)cc1 | 8.3 | -16.7% | -10.0% | 4.0 | 7.3% | 69.9%
CCCCn1c2ccc(F)cc2c2nnc(NN)nc21 | -13.7 | -34.2% | -24.1% | -19.1 | 50.1µM* | 18.9%
CC1=NN(C(N)=S)C(=O)C1N=Nc1ccccc1C (stereo not given) | 2.8 | -25.0% | -10.8% | -0.3 | 0.6%[59 µM] | -1.0%
CCOC(=O)c1cc(S(=O)(=O)N2CCN(c3ccccc3F)CC2)[nH]n1 | . | -29.7% | ? | . | 15.8µM* | 11.2%[57 µM]
O=C(NCC(c1ccco1)N1CCc2ccccc21)c1cccc([N+](=O)[O-])c1 (stereo not given) | -24.1 | 56.2µM* | 50.1µM* | -20.2 | 4.4%[2.33 µM] | -11.3%
O=c1[nH]c(CSc2ccccn2)nc2ccccc12 | 1.6 | -7.7% | 6.7% | 3.5 | 29.1% | 40.3%
CC1CCCN(S(=O)(=O)c2ccc(C(=O)NC(C)c3ccccc3)cc2)C1 (stereo not given) | 5.0 | -15.5% | 2.0% | 7.7 | 17.8µM* | 15.0%
COc1ccc(NC2CCCN(C(=O)c3ccc(C)nc3)C2)cc1 (stereo not given) | -1.7 | -14.5% | -21.0% | 6.4 | 39.8µM* | 8.4%
COCCNS(=O)(=O)c1ccc2c(c1)n(C)c(=O)n2C | 2.9 | -9.2% | -10.1% | -2.5 | 4.47µM* | 12.6%
C/C(=C\c1ccc(C(=O)O)cc1)c1ccc2c(c1)C(C)(C)CCC2(C)C | 6.4 | -23.4% | 6.5% | -0.4 | 15.8µM*! | 3.5%
C=CC(=O)Nc1sc2c(c1C(N)=O)CCCC2 | 13.0 | -11.8% | 2.1% | 4.2 | -13.8%[2.33 µM] | 20.7%
COc1cc(NC(=O)CN2CCN(c3ccccc3O)CC2)c(C)cc1[N+](=O)[O-] | -10.1 | -16.2% | -8.2% | 1.6 | 10µM* | 15.2%
CCN(CC)S(=O)(=O)c1cc(NC(=O)c2ccc3c(c2)NC(=O)C(C)S3)ccc1C (stereo not given) | -6.3 | -30.1% | -2.2% | 0.2 | 1µM* | ?
CC(=O)Nc1ccc(S(=O)(=O)Nc2ccc(N3CCOCC3)cc2)cc1 | -0.5 | -2.9% | -8.4% | -2.4 | -43.8%[12.7 µM] | 21.4%
O=C(COC(=O)/C=C/c1cccc(Cl)c1)Nc1cccc(S(=O)(=O)NC2=NCCC2)c1 | -14.5 | -29.5% | -10.8% | -80.2* | 22.6%[12.7 µM] | 4.2%
SMILES | Six1-Eya2 inh | JMJD2A Tudor | BAZ2B inh | CtBP-E1A inh | G9a block | HP1b chromo inh
O=S(=O)(c1ccc(NC(=S)NN=Cc2ccccc2O)cc1)N1CCCCC1 | -86.3* | ? | . | -89.3* | . | -7.8%
COc1ccc(OCC(=O)Nc2ccc(-c3nc4cc(C)cc(C)c4o3)cc2)cc1 | . | -19.3% | -4.3% | . | -9.5%[59 µM] | 27.3%
COCCNc1nnc(SCC(=O)NNC(=O)c2ccc([N+](=O)[O-])cc2)s1 | -4.5 | -3.9% | 9.4% | 1.7 | 35.5µM* | 35.0%
Cc1cc(C)cc(N(CC(=O)NCc2ccco2)C(=O)CCC(=O)Nc2ccccn2)c1 | -5.5 | -13.8% | -9.8% | 0.9 | -14.0% | ?
Cn1c(-c2nonc2N)nc2ccccc21 | 0.3 | 9.3% | -27.4% | . | 39.8µM* | 46.5%
O=[N+]([O-])c1cc([N+](=O)[O-])c(Oc2cc(Cl)ccc2Cl)cc1NC1CCCCCCC1 | 1.9 | ? | ? | 0.0 | 39.8µM* | 1.9%
O=C1C(Sc2ccccc2)=C[C@@]2(O)CC[C@@H](O)[C@]1(Sc1ccccc1)[C@H]2O | -4.9 | . | . | 3.0 | . | .
N#CN1CCC(NS(=O)(=O)c2ccc(F)cc2)C1 (stereo not given) | . | -6.8% | . | . | . | .
O=C(C1CCC(Cn2c(=O)c3sccc3n(Cc3cccc(F)c3)c2=O)CC1)N1CCCCC1 (stereo not given) | . | -32.3% | -18.9% | . | 9.7%[59 µM] | 22.1%
COc1ccc(-n2ccc(=O)c(C(=O)Nc3ccc(S(=O)(=O)Nc4nccs4)cc3)n2)cc1 | 16.2 | 56.2µM* | ? | 0.0 | ? | -11.1%
O=C(c1ccc(CSc2nc3ccncc3[nH]2)cc1)N1CCN(c2cccc(Cl)c2)CC1 | -22.8 | ? | 35.5µM* | -29.1 | 44.7µM* | 13.1%
COCC(=O)N1CCC2(CC1)CN(C(=O)Nc1cccc(C#N)c1)C2 | . | . | . | . | -3.2%[12.7 µM] | .
CCOc1ccccc1CNc1ccc(N2CCOCC2)c(C(=O)O)c1 | 3.1 | -12.8% | 4.5% | 3.2 | -15.1% | 8.4%
O=C1CC2(CCCCCC2)Oc2ccc(Cl)cc21 | 3.2 | 58.6% | . | 7.6 | . | 102.7%
C=C(C)C(=O)Nc1cccc(C2=NOC3(C2)C[C@@H](C(N)=O)N(C(=O)/C=C/CC)C3)c1 (stereo not given in full) | -14.8 | 10µM* | 7.08µM* | 0.1 | ? | 10µM*
CN(/N=C/c1ccncc1)C1=NS(=O)(=O)c2ccccc21 | -87.6* | -18.1% | 2.2%[57.1 µM] | -86.3* | ? | 32.9%
N#Cc1c(Nc2cccc(F)c2)sc(C(=O)c2ccc(Cl)cc2)c1N | . | -15.3% | ? | . | 11.2µM* | 5.3%
